Source: PubChem BioAssay AID485364 (National Center for Advancing Translational Sciences (NCATS), 2010)
Several values for one entry are separate records, joined by “and”; a condition that tells them apart may be missing. Identical values can stand only once. In all, about 360,000 compounds went through this assay and about 11,000 (3.1%) were called active. Not shown: some 4% with an inconclusive outcome. The sample holds actives, similar compounds and a random draw of the others, so the mix is not that of the screen. Values without a mark were called inactive. Calls come from the whole dose curve; as a rule, active = well fitted inhibition curve with a large enough effect; inconclusive = small, poorly fitted or top-dose-only effect; inactive = no such curve, though single readings can be large or run the other way.

The molecules below were run against Schistosoma mansoni thioredoxin glutathione reductase (TGR) (UniProt Q962Y6) (assay: qHTS Assay for the Inhibitors of Schistosoma Mansoni Peroxiredoxins). Details: purified TGR, DTNB reduction, TNB absorbance 405 nm; series mostly up to 114 µM; activity change, negative = inhibition: at the top concentration.
Outline: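 Kinetic colorimetric format: TGR-catalysed, NADPH-driven DTNB reduction monitored via TNB absorbance. Enzyme dispensed at 20 nM; compound exposure 15 min at room temperature before reaction start.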
% is set by controls: 0 for no effect and ±100 for the full control effect; potency is the fitted concentration of half-maximal effect.
Note: nearly all actives have a fitted effect of over 60% in size.

Compound | activity change, negative = inhibition [%] | Potency
CCOc1c(CNCc2ccc(C(=O)O)cc2)cccc1OC | -2.21 | 
O=C(NC1CCCCC1)c1ccc2c(c1)N(Cc1ccc(Cl)cc1)C(=O)c1ccccc1S2=O (stereo unspecified) | -7.13 | 
COc1ccccc1N1CCN(C(CNC(=O)Oc2ccccc2)c2cccnc2)CC1 (stereo unspecified) | 0.19 | 
CN1C(=O)/C(=C\c2cc(Br)cs2)c2ccccc21 | -1.32 | 
COc1ccc(CNC(=O)CSc2n[nH]c(-c3ccc(F)cc3)n2)cc1 | 2.87 | 
COc1ccc2c(c1)Cc1sc(NC(=O)c3ccccc3Br)nc1-2 | -24.5 | 
CCc1ccc(CCC(=O)Nc2ccc(S(N)(=O)=O)cc2)o1 |  | 50.1 µM (active)
O=C(CCC(=O)N/N=C/c1ccc(Br)o1)N/N=C/c1ccc(Br)o1 |  | 35.5 µM (active)
O=S(=O)(c1ccc(C2CCCCC2)cc1)N1CCN(c2ccc(Cl)c(Cl)c2)CC1 | 0.0481 | 
COc1ccc(OC)c(CCNC(=O)CCCn2c(=O)c3cccn3c3cccnc32)c1 | 1.8 | 
COC(=O)c1nc(NC(=O)c2ccc(F)cc2)n[nH]1 |  | 28.2 µM (active)
COc1ccc(-c2onc3ccc(C(C)=O)cc23)cc1 | -31.4 | 
CCCn1c(=N)n(CC(O)COc2ccccc2OC)c2ccccc21 (stereo unspecified) | 4.68 | 
O=C1NC(=O)N(c2ccccc2)C(=O)/C1=C/c1ccc([N+](=O)[O-])s1 |  | 5.62 µM (active)
COc1cc(C(=O)NC(=S)NCc2ccco2)cc(OC)c1OC | 3.26 | 
O=C(NCc1ccccc1)c1cccc(NC(=O)N2CCSc3ncccc32)c1 | 0.268 | 
CCc1ccc(N(CC)C(=O)CCn2cnc3onc(-c4ccc(F)cc4)c3c2=O)cc1 | -0.879 | 
COc1ccc(-c2c(C)c3ccc(O)c(CN4CCN(C)CC4)c3oc2=O)cc1OC | -9.47 | 
CCOc1ccc(C(C)=O)cc1COC(=O)c1cnc(Cl)c(Cl)c1 | -19.2 | 
Cc1ccc(C)c(CNC(=O)c2cc3ccccn3n2)c1 | 2.27 | 
CCc1ccc(-n2nc(C)c3c(C)cc(=O)n(CC(=O)Nc4ccc(F)cc4C)c32)cc1 | -0.967 | 
C=CCSc1nnc(N2C(=O)C(O)=C(C(=O)c3ccco3)C2c2ccc(F)cc2)s1 (stereo unspecified) |  | 14.1 µM (active)

Compound | activity change, negative = inhibition [%] | Potency
CN(C)CCCn1c(N)c(C#N)c2nc(C#N)c(C#N)nc21 |  | 20 µM (active)
COc1cc(NC(=O)c2cc(C3CC3)nc3c2c(C)nn3-c2ccccc2)cc(OC)c1 | 9.3 | 
Cc1ccc(S(=O)(=O)N(Cc2nc(-c3ccc(Cl)cc3)no2)C2CCCCC2)cc1 | 10.4 | 
COc1ccc(S(=O)(=O)NCC(c2ccc(N(C)C)cc2)N2CCc3ccccc32)cc1OC (stereo unspecified) | -6.35 | 
CCOc1ccc(OCC)c(NC(=O)CN(c2ccc(C)cc2)S(=O)(=O)c2c(C)n[nH]c2C)c1 | 10.6 | 
O=C(CSc1ncc(S(=O)(=O)c2ccc(Br)cc2)c(=O)[nH]1)Nc1ccc2c(c1)OCCO2 | -3.16 | 
CCOc1ccc(C2C3=C(CCCC3=O)N(CC(=O)O)C3=C2C(=O)CCC3)cc1 |  | 44.7 µM (active)
COc1cc(NC(=O)CN2CCN(S(=O)(=O)c3ccc(Br)cc3)CC2)cc(OC)c1 | -2.68 | 
O=C(NCc1ccc2c(c1)CCN2C(=O)c1ccccc1)Nc1cc(F)ccc1F | -1.99 | 
CCOc1ccc(C(C)=O)cc1COC(=O)CN1C(=O)NC2(CCCC2)C1=O |  | 10 µM (active)
O=C(CN1CCN(S(=O)(=O)c2cc(Cl)ccc2Cl)CC1)c1ccc(O)c(O)c1 |  | 17.8 µM (active)
O=C(CSc1ccc(-c2ccc(F)cc2)nn1)Nc1ccc2c(c1)OCCO2 | 7.31 | 
Cc1c(Cl)cccc1NC(=O)CSc1ccc(-c2cccnc2)nn1 | 5.94 | 
COc1cccc2c1CCC(NC(C)=O)C2=O (stereo unspecified) | -13.1 | 
CCOc1ccccc1CNC(=O)Nc1cn(CC(C)C)c(=O)c2ccccc12 | -7.64 | 
O=S(=O)(c1cc(Cl)ccc1Cl)N1CCN(Cc2ccco2)CC1 | -16.2 | 
CCOc1ccc(C(=O)CCC(=O)Nc2ccncc2)cc1 | -9.7 | 
COc1ccccc1NC(=O)C1=C(C)Nc2nc(SCC(=O)c3ccc(C)cc3)nn2C1c1ccccc1C (stereo unspecified) | 7.49 | 
O=C(CSc1oc(-c2ccco2)nc1S(=O)(=O)c1ccc(Cl)cc1)c1ccccc1 | -4.02 | 
CCCN(CCC)CCCNC(=O)Cn1ncc2c3ccccc3n(Cc3ccccc3)c2c1=O | -2.18 | 
COc1ccc(NC(=O)CCC(=O)Nc2cc(OC)c(NC(=O)c3ccco3)cc2OC)c(OC)c1 | 1.32 | 
COc1ccc(Cl)cc1C(=O)NNC(=S)NC(=O)/C=C/c1ccco1 | -28.9 | 

Compound | activity change, negative = inhibition [%] | Potency
Cc1oc(-c2ccccc2Cl)[n+]([O-])c1C |  | 31.6 µM (active)
O=C(/C=C/c1ccco1)NC(=S)Nc1ccccc1Br |  | 35.5 µM (active)
O=C(Cn1c[n+](CC(=O)c2ccc([N+](=O)[O-])cc2)cn1)c1ccc([N+](=O)[O-])cc1 |  | 10 µM (active) and 44.7 µM (active)
CCN(CC(=O)NCc1ccc(Cl)cc1)C(=O)c1c(C)noc1C | -9.68 | 
COc1ccc(CS(=O)/C(Cl)=C(/Cl)C(=O)Nc2ccc(OC)nc2)cc1 (stereo unspecified) |  | 0.447 µM (active)
CCOc1ccccc1CNC(=O)c1ccc2c(c1)nc1n2CCC(C)C1 (stereo unspecified) | -0.951 | 
O=C(c1cccc(Br)c1)N1CCN(Cc2cc(=O)n3nc(-c4ccccc4)sc3n2)CC1 | 12.5 | 
C[C@H]1CCC(=O)N([C@H](CSc2ccccc2)Cc2ccccc2)CC1 | -20 | 
Cc1ccc(C(=O)NC(=S)Nc2ccccc2C)cc1 |  | 31.6 µM (active)
CCOC(=O)c1ccc(COC(=O)c2cc(=O)[nH]c3ccccc23)o1 | -15.9 | 
CC1=C(C(=O)N2CCN(c3cccc(C(F)(F)F)c3)CC2)C2(CCCCC2)OC1=O | -12.2 | 
C/C(=N/NC(=O)CC(=O)N/N=C(\C)c1ccc([N+](=O)[O-])cc1)c1ccc([N+](=O)[O-])cc1 | 4.47 | 
CCCCCCC(O)(CCN1CCCCC1)c1ccccc1 (stereo unspecified) | 2.75 | 
O=C(Nc1ccc2nc(SCC(=O)N3CCCc4ccccc43)sc2c1)c1ccc(Cl)cc1 | 9.24 | 
O=C(CC1Oc2ccc(Cl)cc2NC1=O)NCc1ccccc1 (stereo unspecified) | -12.8 | 
COC(=O)c1ccc(CN2CCN(CCCc3ccccc3)C(CCO)C2)cc1 (stereo unspecified) | -13.6 | 
CCc1ccc(NC(=O)Cn2c(=O)n(CCC(=O)NCc3ccc4c(c3)OCO4)c(=O)c3ccccc32)cc1 | 0.572 | 
CN(Cc1ccccc1)C(=O)c1cn(C)c2ccc(S(=O)(=O)N(C)C3CCCCC3)cc2c1=O | -3.46 | 
COc1cc2nc(SCc3ccc(F)cc3)n3nc(CCn4c(C)nc5ccccc54)nc3c2cc1OC | 4.89 | 
COc1ccc(C(=O)Nc2ccc(F)cc2F)cc1 | 6.18 | 
COc1ccc(C(=O)c2c3ccc([N+](=O)[O-])cc3[n+]([O-])n2CCCN)cc1 |  | 25.1 µM (active)
O=C(CCn1ccc2cc(S(=O)(=O)N3CCCC3)ccc21)NCc1cccc(Cl)c1 | -5.15 | 
